An excerpt weighted towards active compounds, which were near 8.7% of everything screened.
JMJD2A Tudor inh = qHTS Assay for Inhibitors of JMJD2A-Tudor Domain. Lysine-specific demethylase 4A (Homo sapiens), O75164. AlphaScreen JMJD2A-Tudor / H3K4me3 peptide binding. Potency, µM (highest dose often 114 µM), inactives show top-dose activity change, negative = inhibition, actives largely listed as inhibitors. hit rate 4.4% among 390,000. AID 504339, 2011; note: % is set by controls: 0 for no effect and ±100 for the full control effect; nearly all actives have a fitted effect of over 50% in size
Target sequence (O75164 whole entry, looked up, the tested form may be a part): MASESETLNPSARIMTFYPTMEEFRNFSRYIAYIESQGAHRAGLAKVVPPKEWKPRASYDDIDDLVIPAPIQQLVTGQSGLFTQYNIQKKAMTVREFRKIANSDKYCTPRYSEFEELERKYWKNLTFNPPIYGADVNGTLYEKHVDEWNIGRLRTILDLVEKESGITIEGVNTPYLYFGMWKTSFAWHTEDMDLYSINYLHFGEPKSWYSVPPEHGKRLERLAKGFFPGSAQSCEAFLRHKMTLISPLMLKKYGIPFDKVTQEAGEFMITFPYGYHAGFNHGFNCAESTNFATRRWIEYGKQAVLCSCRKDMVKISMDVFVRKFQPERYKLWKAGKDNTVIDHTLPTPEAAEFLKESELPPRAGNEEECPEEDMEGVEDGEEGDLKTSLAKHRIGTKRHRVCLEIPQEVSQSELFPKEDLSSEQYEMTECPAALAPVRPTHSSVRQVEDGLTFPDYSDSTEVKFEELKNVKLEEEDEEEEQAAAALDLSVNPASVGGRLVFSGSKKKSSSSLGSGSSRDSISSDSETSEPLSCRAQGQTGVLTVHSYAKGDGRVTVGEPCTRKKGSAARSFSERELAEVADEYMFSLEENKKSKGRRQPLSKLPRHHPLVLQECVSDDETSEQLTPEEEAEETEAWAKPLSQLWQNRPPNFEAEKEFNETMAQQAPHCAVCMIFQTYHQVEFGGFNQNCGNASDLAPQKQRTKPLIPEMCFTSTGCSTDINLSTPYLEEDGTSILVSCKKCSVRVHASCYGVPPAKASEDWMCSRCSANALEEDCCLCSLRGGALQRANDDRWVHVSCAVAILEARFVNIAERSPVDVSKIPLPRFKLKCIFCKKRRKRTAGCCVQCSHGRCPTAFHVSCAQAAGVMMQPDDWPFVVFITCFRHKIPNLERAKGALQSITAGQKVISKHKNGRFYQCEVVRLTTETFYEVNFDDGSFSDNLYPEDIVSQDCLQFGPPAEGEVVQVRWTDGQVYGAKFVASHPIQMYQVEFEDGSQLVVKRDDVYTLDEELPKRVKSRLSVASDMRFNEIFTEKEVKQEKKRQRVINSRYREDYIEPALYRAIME
BAZ2B inh = qHTS Assay for Inhibitors of BAZ2B | Bromodomain adjacent to zinc finger domain protein 2B (Homo sapiens), Q9UIF8 | AlphaScreen BAZ2B-H3K14Ac peptide displacement | Potency, µM (doses to about 114 µM), for inactives: at the top dose activity change, negative = inhibition, hits mostly inhibitors | hit rate 4.4% among 360,000 | AID 504333, 2011; note: % is set by controls: 0 for no effect and ±100 for the full control effect; nearly all actives have a fitted effect of over 60% in size
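In this displacement format the biotinylated H3(5-23) peptide acetylated at Lys14 serves as ligand at 50 nM, with BAZ2B at 50 nM in PBS pH 7.4 containing 0.01% Tween-20. Donor and acceptor beads are 10 ug/mL final.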
HP1b binding inh = HTS for Inhibitors of HP1-beta Chromodomain Interactions with Methylated Histone Tails. hit rate 0.56% among 390,000. Chromobox protein homolog 1 (Homo sapiens), P83916. Potency, µM (titrated, usually from 114 µM), without a hit: at the top dose activity change, negative = inhibition, actives largely listed as inhibitors. AID 540317, 2011. AlphaScreen HP1-beta / biotin-H3K9me3 peptide binding; note: nearly all actives have a fitted effect of over 70% in size
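Compound inhibition of the preformed complex between 50 nM HP1-beta and 50 nM biotinylated H3K9me3 peptide was read by AlphaScreen. Buffer was PBS pH 7.4 with 0.01% Tween-20. Incubations ran 30 min at room temperature, with 10 ug/mL donor/acceptor beads.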
G9a inh = qHTS Assay for Inhibitors of Histone Lysine Methyltransferase G9a; G9a H3K9 monomethylation, AlphaScreen, 2 h; Histone-lysine N-methyltransferase EHMT2 (Homo sapiens), Q96KQ7; Potency, µM (series often up to 102 µM), for inactives: top-dose activity, negative = inhibition, usual class: inhibitors; hit rate 8.8% among 350,000; note: % is set by controls: 0 for no effect and ±100 for the full control effect; nearly all actives have a fitted effect of over 75% in size
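Using a bead-based AlphaScreen, monomethylated H3K9 product from 2 h room-temperature reactions (G9a 20 nM, peptide 500 nM, SAM 20 uM) was detected with 0.5 ug/mL rabbit anti-H3K9me1 antibody.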
Sfp inh = qHTS Assay for Inhibitors of Bacillus subtilis Sfp phosphopantetheinyl transferase (PPTase) | Biochemical Sfp PPTase activity, qHTS | Potency, µM, for inactives: largest response in the series, negative = inhibition, usual class: inhibitors | hit rate 3.5% among 310,000 | AID 1490, 2009 | 4'-phosphopantetheinyl transferase ffp (Bacillus subtilis), Q9F4F7;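 note: the enzyme is Sfp with the accession as filed and its product quenches rhodamine fluorescence; 0% = enzyme reaction without inhibitor and -100% = no enzyme wells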
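Fluorescence-quenching assay with 15 nM Sfp, 5 uM rhodamine-CoA and 12.5 uM BHQ-2-labelled ybbR peptide in pH 7.6 Hepes/MgCl2 buffer. Enzyme was pre-incubated with compound for 15 min at room temperature. Rate was taken from the 30-min fluorescence change (525/598 nm).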
ALOX12 inh = Primary qHTS assay for inhibitors of human arachidonate 12S-lipoxygenase (ALOX12): Round 2 | purified 12hLO, xylenol orange hydroperoxide absorbance | Potency, µM (top dose mostly 108 µM), for inactives: top-dose activity change, negative = inhibition, most hits filed as inhibitors | hit rate 1.1% among 580,000 | AID 1671190, 2021 | Polyunsaturated fatty acid lipoxygenase ALOX12 (Homo sapiens), P18054; note: % is set by controls: 0 for no effect and ±100 for the full control effect
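Hydroperoxide product was detected by ferrous iron/xylenol orange as the 573 to 405 nm absorbance ratio. Arachidonic acid at 40 uM (final) was turned over for 30 min at room temperature by 150 nM human 12hLO, pH 7.0 Hepes buffer, after 15 min compound preincubation.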
Active calls of the source: *; ? = inconclusive; . = not tested or not shown; ! = a repeat was not active; [ ] = remark or other dose. Calls come from the whole dose curve; as a rule, active = well fitted curve in the direction sought with a large enough effect; inconclusive = small, poorly fitted or top-dose-only effect, or another doubt; inactive = no such curve, though single readings can be large; an effect the other way counts as inactive or inconclusive. Potency is the fitted concentration of half-maximal effect.

SMILES | JMJD2A Tudor inh | BAZ2B inh | HP1b binding inh | G9a inh | Sfp inh | ALOX12 inh
COc1cccc(CN(C)C(=O)c2cc3cc(Br)ccc3[nH]2)c1 | . | . | . | . | . | 10%
CC1=C(C(=O)N2CCOCC2)C(c2cccc(F)c2)NC(=O)N1Cc1ccccc1 (stereo unspecified) | . | . | . | . | . | -14%
CC(C(=O)N1CCNC1=O)N(C)Cc1ccccc1Cl (stereo unspecified) | . | . | . | . | . | -7%
CC1CCc2c(sc(NC(=O)c3nc4ncccn4n3)c2C#N)C1 (stereo unspecified) | ? | -25% | ? | 3.2µM* | 22µM* | ?
Cc1cc(C)cc(OC(=O)c2cnc(C)cn2)c1 | . | . | . | . | . | -4%
O=S(=O)(Nc1cccc2cccnc12)c1ccc(Br)s1 | ? | . | . | . | 10% | .
COc1ccccc1Nc1c2c(nc3ccc(NC(=O)c4ccc(N(C)C)cc4)cc13)CCCC2 | 16µM* | 4µM* | -22% | 7.9µM* | . | -48%
CC(/C=C/c1ccco1)=N\NC(=O)COc1ccc(C)c(C)c1 | -33% | ? | 15% | 40µM* | ? | 0%
COc1ccc(NC(=O)C2CC(=O)n3ncnc3N2)cc1 (stereo unspecified) | -15% | 1% | 22% | -8%[59 µM] | 18% | -3%
CCc1c(C(=O)N(C)Cc2nc3ccsc3c(=O)[nH]2)cnn1-c1cccc(Cl)c1 | . | . | . | . | . | 3%
COc1cccc(NC(=O)c2ncoc2-c2cccs2)c1 | . | . | . | . | . | -2%
COc1ccc(-c2csc3ncnc(N4CCN(c5ccccc5OC)CC4)c23)cc1 | ? | -35% | ? | 45µM* | -3% | -2%
Nc1cccc2c(O)cccc12 | -29% | . | -5% | . | . | 16%
Cc1ccc(S(=O)(=O)Nc2nsc(N)n2)cc1 | 2% | -6% | 5% | 32µM* | 35µM* | 0%
Cc1ccc2oc3c(c(=O)c2c1)C(c1cccc(O)c1)N(CCCN1CCOCC1)C3=O (stereo unspecified) | -10% | -2% | 4% | -2%[59 µM] | . | -17%
COC(=O)c1ccc(-n2c(C)cc(C(=O)COC(=O)C3=COCCO3)c2C)cc1 | -19% | . | -2% | . | . | 8%
Cc1ccc(C)c(NC(=S)/C(=C(\[O-])c2ccc(OC(F)F)cc2)[n+]2ccccc2)c1 | -8% | ? | 15% | 40µM* | ? | -10%
CCCCCCCCCCCCCC[n+]1ccc(C)cc1 | . | . | . | ? | 56µM* | .
CCOc1ccc2nc(SCC(=O)N(CC(C)C)c3c(N)n(Cc4ccccc4)c(=O)[nH]c3=O)[nH]c2c1 | -9% | -2% | 16% | 50µM* | . | -4%
O=C(NCCN1CCN(c2cccc(Cl)c2)CC1)c1nnc(Cc2ccc(F)cc2)o1 | . | . | . | . | . | 11%
CCCn1c(N)c(-c2csc(NC)n2)c(=O)n(C)c1=O | . | . | . | . | . | 7.9µM*
C=CCc1ccccc1OCC(O)CN1CCN(c2ccc(OC)cc2)CC1 (stereo unspecified) | 18µM* | 50µM* | ? | ? | -5% | 0%
c1ccc(NC2=Nc3cccc4cccc2c34)cc1 | -13%[57.1 µM] | ? | -14% | 25µM* | 2% | -9%
O=S1(=O)C=C(N2CCC3(CC2)OCCO3)c2ccccc21 | . | . | . | . | . | 9%
CC(=O)Nc1sc(N/N=C/c2ccc(O)cc2)nc1-c1ccc(C)cc1 | 45µM* | ? | 40µM* | 13µM* | -2% | ?
SMILES | JMJD2A Tudor inh | BAZ2B inh | HP1b binding inh | G9a inh | Sfp inh | ALOX12 inh
CCC(CC)NC(=O)COc1ccc2ccc(=O)oc2c1 | . | . | . | . | . | -11%
O=C(NNC(=O)c1c2c(nc3ccccc13)CCCC2)c1ccccn1 | . | . | . | . | . | 6%
CN(C)CCNC(=O)c1ccc2c(c1)NC(=O)C(CS(=O)(=O)Cc1cccc(Br)c1)N2 (stereo unspecified) | ? | ? | ? | ? | . | 268%
Cc1cc2nc(CS)[nH]c2cc1C | -20% | -13% | 12% | 10µM* | 40µM* | 0%
CCn1c(Sc2nc(C)nc3scc(-c4cccs4)c23)n[nH]c1=O | -17%[57.1 µM] | -9% | 62% | 45µM* | 1% | 15%
Cc1oc(-c2cccs2)nc1C(=O)NCCCCN1CCOCC1 | . | . | . | . | . | -13%
CC(=O)C1=C(C)N(CC2CC2)C(=O)N[C@H]1c1cccs1 | -11% | -4% | 28% | 18% | 25% | .
COC(=O)c1ccc(-n2c(CCC(=O)O)ccc2-c2ccc(C)cc2)cc1 | ? | 45µM* | 13% | 14µM*! | 5% | -33%
CCC/C(=N\NC(=O)c1ccc(C(C)(C)C)cc1)c1ccccc1 | . | . | . | . | . | 56%
CCOc1c(Br)cc(CNc2ccc(N3CCN(C(C)=O)CC3)cc2)cc1OC | 50µM* | 40µM* | -23% | 28µM* | -16% | ?
COc1ccc(S(=O)(=O)N(CC(=O)NC2CC2)C2CCCCC2)cc1Cl | -8% | 6% | 9% | -48%[12.7 µM] | 7% | -2%
O=C(c1ccc(S(=O)(=O)N2CCC(c3nc4ccccc4[nH]3)CC2)cc1)N1CCOCC1 | 28µM* | ? | -12% | 7.9µM* | 50µM* | 5.6µM*
CCOc1ccc(C(=O)NC(=S)Nc2ccccc2N2CCCCC2)cc1[N+](=O)[O-] | ? | 23% | ? | 21%[59 µM] | 17% | ?
CC(C)(C)c1ccc(-c2nnc(SCC(=O)NCc3cccs3)n2Cc2ccco2)cc1 | . | . | . | . | . | -25%
c1ccc2c(C3=NNC(=NC4CC4)SC3)c[nH]c2c1 | -34% | -32% | -7% | 13µM* | ? | -2%

Screening data deposited in PubChem by National Center for Advancing Translational Sciences (NCATS).
